PubChem BioAssay (NCATS)
Results filed as inconclusive are left out. A call without a number means that no potency is given here. The source made the active and inactive calls. Calls come from the whole dose curve; as a rule, active = well fitted curve in the direction sought with a large enough effect; inconclusive = small, poorly fitted or top-dose-only effect, or another doubt; inactive = no such curve, though single readings can be large; an effect the other way counts as inactive or inconclusive.

molecular target: Parathyroid hormone/parathyroid hormone-related peptide receptor (Homo sapiens) (UniProt Q03431); assay: qHTS for PTHR1 Agonists: Optimization Screen against the NCGC LOPAC library (AID 1347079); conditions: HEK293 GP2 PTHR1 GloSensor cAMP luminescence, 1 h; series mostly up to 57.1 µM;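 note: GloSensor cAMP luminescence in HEK-293 GP2 cells expressing human PTHR1 with IBMX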
Sequence (Q03431 whole entry, looked up): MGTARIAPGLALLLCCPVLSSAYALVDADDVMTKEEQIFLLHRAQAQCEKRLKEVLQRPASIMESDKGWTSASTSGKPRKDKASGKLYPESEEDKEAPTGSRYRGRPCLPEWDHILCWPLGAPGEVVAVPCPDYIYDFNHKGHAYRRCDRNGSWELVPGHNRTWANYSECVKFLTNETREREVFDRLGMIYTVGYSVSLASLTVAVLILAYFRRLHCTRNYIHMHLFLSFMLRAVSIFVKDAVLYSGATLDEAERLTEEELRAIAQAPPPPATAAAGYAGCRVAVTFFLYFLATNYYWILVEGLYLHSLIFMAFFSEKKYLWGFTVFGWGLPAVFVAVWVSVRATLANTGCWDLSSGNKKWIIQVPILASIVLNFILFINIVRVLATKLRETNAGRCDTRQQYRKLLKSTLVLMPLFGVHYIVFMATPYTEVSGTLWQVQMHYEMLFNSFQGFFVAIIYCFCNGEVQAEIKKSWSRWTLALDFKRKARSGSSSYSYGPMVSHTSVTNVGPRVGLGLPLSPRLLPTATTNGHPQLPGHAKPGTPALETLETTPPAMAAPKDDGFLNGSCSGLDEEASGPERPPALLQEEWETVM
Outline: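 HEK-293 GP2 cells, PTHR1 + GloSensor cAMP; 3000 cells/well, o/n. Luciferin + IBMX 0.5mM each (stock), 1 hr 37C. Cpd titration, 1 hr 37C. Lum after 15 min RT. Ctrl M-PTH(1-15) top 10uM.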
Potency is the fitted concentration of half-maximal effect.

Structure (SMILES) | Potency
CN1Cc2sccc2C(c2ccc(O)c(O)c2)C1 (centres undefined) | inactive
CC(O)C(O)[C@H]1CNc2nc(N)[nH]c(=O)c2N1 (some centres undefined) | inactive
COc1ccc2c(c1)c(CC(=O)O)c(C)n2Cc1ccc(Cl)cc1 | inactive
Cn1c(=O)c2[nH]c(-c3ccc(S(=O)(=O)O)cc3)nc2n(C)c1=O | inactive
C[C@@]1(C2CCCC2)Cc2cc(OCC(=O)O)c(Cl)c(Cl)c2C1=O | inactive
CC(=O)/C(C)=N/O | inactive
CN1CCCC1CCOC(C)(c1ccccc1)c1ccc(Cl)cc1 (centres undefined) | inactive
CC(C)Cn1c(=O)n(C)c(=O)c2[nH]cnc21 | 4.23 µM (active)

molecular target: N-terminal Xaa-Pro-Lys N-methyltransferase 1 (Homo sapiens) (UniProt Q9BV86); assay: qHTS Assay for Inhibitors of N-terminal methyltransferase 1 (NTMT1): LOPAC validation of the NTMT1 SAHH-coupled ThioGlo3 Assay (AID 1347143); conditions: recombinant NTMT1, SAHH-coupled ThioGlo3 fluorescence; series mostly up to 114 µM;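 note: SAH from peptide methylation measured as thiol fluorescence via SAHH coupling and ThioGlo3; nearly all actives have a fitted effect of over 70% in size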
Sequence (Q9BV86 whole entry, looked up): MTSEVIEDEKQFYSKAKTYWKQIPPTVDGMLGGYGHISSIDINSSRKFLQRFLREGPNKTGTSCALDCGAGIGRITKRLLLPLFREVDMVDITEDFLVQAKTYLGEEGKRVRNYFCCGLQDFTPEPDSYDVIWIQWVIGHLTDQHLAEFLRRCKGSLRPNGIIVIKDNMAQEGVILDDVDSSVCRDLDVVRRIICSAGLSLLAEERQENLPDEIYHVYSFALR
Outline: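 In this qHTS pilot against the LOPAC set, 125nM NTMT1 met compounds tested at multiple concentrations, and fluorescence was normalized to background.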

Structure (SMILES) | Potency
O=c1[nH]c(=S)[nH]c(-c2ccccc2)c1Cc1c(O)ccc2ccccc12 | 79.4 µM (active)
C=C1C[C@@]23CC[C@H]4[C@@](C)(CCC[C@@]4(C)C(=O)O)[C@@H]2CC[C@]1(O)C3 | inactive
CCCn1c(=O)c2[nH]c(C3CCCC3)nc2n(CCC)c1=O | inactive
O=c1cc(-c2ccccc2)[nH]c2nc(Cl)ccc12 | 79.4 µM (active)
NC(=O)CNCCC(c1ccccc1)c1ccccc1 | inactive
COc1ccccc1N1CCN(CCN(C(=O)c2ccc(F)cc2)c2ccccn2)CC1 | inactive
CC#CCOC(=O)c1c(C)nc2sc3c(c2c1N)CCC(O)C3 (centres undefined) | 56.2 µM (active)
Nc1ccc2c3c(cccc13)C(=O)NC2=O | inactive
CCCn1c(=O)c2[nH]c(-c3ccc(S(=O)(=O)O)cc3)nc2n(CCC)c1=O | inactive
O=C(O)Cc1c[nH]c2ccc(O)cc12 | 56.2 µM (active)
Clc1nccc2c1ccc1ccccc12 | 50.1 µM (active)
O=C(O)/C=C/c1ccc(O)c(O)c1 | 44.7 µM (active)
O=C(O)Cc1ccc(O)c(O)c1 | 31.6 µM (active)
CNc1cc(NS(=O)(=O)c2ccc(N)cc2)nc(NC)n1 | inactive
C#CC(N)CCC(=O)O (centres undefined) | inactive
Nc1ccc(-c2nc3ccc(-c4nc5ccc(N)cc5[nH]4)cc3[nH]2)cc1 | 56.2 µM (active)
CCCCCCCCCC[Si](C)(C)CCC(=O)NC(Cc1ccc(C)cc1)c1ccccc1 (centres undefined) | inactive
c1ccc2c(c1)CCC[C@H]2Nc1nc2ccccc2[nH]1 | inactive
C[C@H](O)C(=O)C1=Nc2c(nc(N)[nH]c2=O)NC1 | 44.7 µM (active)
c1ccc(CN2CCC3(CCCc4ccccc43)CC2)cc1 | 50.1 µM (active)
NC(Cc1cccc(-c2ccccc2CP(=O)(O)O)c1)C(=O)O (centres undefined) | inactive
CC(O)C(O)[C@H]1CNc2nc(N)[nH]c(=O)c2N1 (some centres undefined) | 28.2 µM (active)
Cn1c(=O)c2[nH]c(-c3ccc(S(=O)(=O)O)cc3)nc2n(C)c1=O | 12.6 µM (active)
C[C@@]1(C2CCCC2)Cc2cc(OCC(=O)O)c(Cl)c(Cl)c2C1=O | inactive
CC(=O)/C(C)=N/O | inactive
CC(C)Cn1c(=O)n(C)c(=O)c2[nH]cnc21 | inactive
